# Experimental data: PubChem BioAssay (NCATS)
# Unmarked numbers belong to inactive results. Inconclusive results are not listed. The source made the active and inactive calls. Unless noted, calls come from the whole dose curve; as a rule, active = well fitted curve in either direction with a large enough effect (not every such curve was filed as active); inconclusive = small, poorly fitted or top-dose-only effect, or another doubt; inactive = flat fitted curve, though single readings scatter.
# What was measured:
# [1] = target: Lysosomal acid glucosylceramidase (Homo sapiens) (UniProt P04062); experiment: Glucocerebrosidase-p2 (AID 348; in the data active = potency below about 10 µM; note: potency is the fitted concentration of half-maximal effect); conditions: purified GBA, blue fluorogenic substrate, 40 min
# Chain of Lysosomal acid glucosylceramidase (Homo sapiens) (P04062 whole entry, looked up): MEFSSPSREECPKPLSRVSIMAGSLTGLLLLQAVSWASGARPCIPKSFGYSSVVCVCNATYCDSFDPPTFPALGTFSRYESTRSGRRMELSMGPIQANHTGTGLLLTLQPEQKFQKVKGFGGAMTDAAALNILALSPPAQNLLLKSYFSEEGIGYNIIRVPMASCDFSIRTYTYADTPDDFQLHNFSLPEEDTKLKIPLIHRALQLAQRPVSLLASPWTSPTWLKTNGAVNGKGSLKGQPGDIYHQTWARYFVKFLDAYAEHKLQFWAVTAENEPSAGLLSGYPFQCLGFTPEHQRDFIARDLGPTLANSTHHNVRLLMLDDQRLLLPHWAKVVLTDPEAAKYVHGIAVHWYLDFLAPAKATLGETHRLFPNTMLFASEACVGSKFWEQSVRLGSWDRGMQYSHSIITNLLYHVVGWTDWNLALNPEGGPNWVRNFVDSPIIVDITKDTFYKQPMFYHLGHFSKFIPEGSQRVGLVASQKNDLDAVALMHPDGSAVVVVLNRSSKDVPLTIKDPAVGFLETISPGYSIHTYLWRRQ
# Summary of the method: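 Normal human glucocerebrosidase (0.2 nM) with blue fluorogenic substrate (80 uM final) in citrate/phosphate pH 5.9 with 10mM sodium taurocholate, 0.01% tween-20; 40 min RT, NaOH/glycine stop; fluorescence Ex 365/Em 440; AC50 from a titration from 0.6 nM upwards.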
# [2] = AP1 Signaling Pathway (AID 357); conditions: ME-180 AP-1-bla reporter, EGF-induced, beta-lactamase ratio, 5 h; at 7.69 µM (top of the series) unless noted; note: % is set by controls: 0 for no effect and ±100 for the full control effect
# Summary of the method: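 AP-1-bla ME-180 cells with beta-lactamase reporter under AP-1 response element, stimulated with EC50 EGF; compounds titrated, 5 hours at 37 degrees Celsius. CCF4 read at 460/530 nm ratio; positive and negative modulators judged by AC50.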
# [3] = target: Cytochrome P450 1A2 (Homo sapiens) (UniProt P05177); experiment: p450-cyp1a2 (AID 410; calls by dose curve; note: potency is the fitted concentration of half-maximal effect;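 for activity change, negative = inhibition: -100% = full effect of reference inhibitor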); conditions: recombinant CYP1A2, luciferin-ME demethylation, luminescence; series mostly up to 57 µM
# Chain of Cytochrome P450 1A2 (Homo sapiens) (P05177 whole entry, looked up): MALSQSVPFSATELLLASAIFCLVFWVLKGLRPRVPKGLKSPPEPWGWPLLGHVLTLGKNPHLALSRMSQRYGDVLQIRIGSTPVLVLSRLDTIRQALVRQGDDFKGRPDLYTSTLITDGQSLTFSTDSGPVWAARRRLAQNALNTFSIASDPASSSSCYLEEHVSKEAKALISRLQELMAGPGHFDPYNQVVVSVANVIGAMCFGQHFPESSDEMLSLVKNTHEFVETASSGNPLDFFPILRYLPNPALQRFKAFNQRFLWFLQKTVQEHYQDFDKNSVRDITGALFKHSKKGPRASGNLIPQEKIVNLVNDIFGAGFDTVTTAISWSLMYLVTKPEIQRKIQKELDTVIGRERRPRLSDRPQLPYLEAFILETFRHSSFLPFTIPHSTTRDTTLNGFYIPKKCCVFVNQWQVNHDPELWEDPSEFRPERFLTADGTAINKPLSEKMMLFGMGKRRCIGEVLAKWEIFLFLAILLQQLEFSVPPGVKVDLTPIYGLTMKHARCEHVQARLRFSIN
# Summary of the method: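 Luminescent demethylation readout: Luciferin-ME (100uM, equal to Km) turned over by 20nM CYP1A2 for 60 min at room temperature after NADPH regeneration addition, following 10 min compound preincubation. Normalization used 57 uM furafylline as full inhibition.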
# [4] = NFAT Signaling Pathway (AID 444); conditions: Jurkat NFAT-bla M1, carbachol, beta-lactamase ratio, 5 h; at 7.69 µM (top of the series) unless noted;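 note: carbachol stimulus at about its EC50 of 1 µM final; % is set by controls: 0 for no effect and ±100 for the full control effect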
# Summary of the method: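 Jurkat cells carrying an NFAT-driven β-lactamase reporter and co-transfected muscarinic M1 receptor were treated with compound plus carbachol (1 uM final, an EC50 level) for 5 h at 37 °C. CCF4 loading followed for 1 h at RT; 460/530 nm ratio gave %activity.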
# [5] = Stat Signaling Pathway (AID 446); conditions: ME-180 SIE beta-lactamase reporter, IL-6 stimulated, 5 h; at 7.69 µM (top of the series) unless noted;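 note: ME-180 cervical cancer cells given 40 pM IL-6 alongside compound; SIE-controlled beta-lactamase reporter measured as 460/530 nm FRET emission ratio; % is set by controls: 0 for no effect and ±100 for the full control effect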
# Summary of the method: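 Normalization used AC90 stimulation (300 pM IL-6) and AC90 inhibition (125 nM pan-JAK inhibitor at 40 pM IL-6). The underlying signal is SIE-driven beta-lactamase in ME-180 cells after 5 h IL-6 exposure with compound.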
# [6] = target: Glucocorticoid receptor (Homo sapiens) (UniProt P04150); experiment: GR-EFC Redistribution (AID 451; calls by dose curve; note: potency is the fitted concentration of half-maximal effect); conditions: CHO-K1 GR-EFC translocation, beta-gal luminescence, 2 h
# Chain of Glucocorticoid receptor (Homo sapiens) (P04150 whole entry, looked up, the tested form may be a part): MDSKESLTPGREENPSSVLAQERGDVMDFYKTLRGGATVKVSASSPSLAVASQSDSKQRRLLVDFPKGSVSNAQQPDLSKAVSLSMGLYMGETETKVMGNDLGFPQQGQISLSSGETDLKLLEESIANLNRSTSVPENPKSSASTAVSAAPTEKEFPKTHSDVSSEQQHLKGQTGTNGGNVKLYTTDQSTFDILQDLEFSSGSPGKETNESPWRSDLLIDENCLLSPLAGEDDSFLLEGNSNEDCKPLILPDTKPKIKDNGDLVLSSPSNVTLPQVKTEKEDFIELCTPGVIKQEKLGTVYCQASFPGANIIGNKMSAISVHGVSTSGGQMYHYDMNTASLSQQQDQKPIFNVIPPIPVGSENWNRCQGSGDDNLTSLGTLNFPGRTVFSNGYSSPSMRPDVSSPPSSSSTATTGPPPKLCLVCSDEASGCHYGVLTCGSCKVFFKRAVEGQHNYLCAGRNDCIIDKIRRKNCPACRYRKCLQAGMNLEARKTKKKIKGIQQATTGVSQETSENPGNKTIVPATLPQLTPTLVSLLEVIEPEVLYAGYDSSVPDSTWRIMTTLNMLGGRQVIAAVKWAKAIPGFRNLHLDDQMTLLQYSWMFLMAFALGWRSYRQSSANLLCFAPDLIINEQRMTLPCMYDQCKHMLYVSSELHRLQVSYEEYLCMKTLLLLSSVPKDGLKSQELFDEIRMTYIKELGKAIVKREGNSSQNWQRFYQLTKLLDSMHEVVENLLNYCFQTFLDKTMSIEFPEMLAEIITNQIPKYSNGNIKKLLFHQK
# Summary of the method: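 CHO-K1 cells stably expressing nuclear-localized β-gal enzyme acceptor and GR fused C-terminally to the enzyme donor fragment; ligand-driven nuclear translocation restores β-gal by complementation. Compounds titrated up to 46 uM final, 2 h at 37 °C; luminescence read.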
# [7] = target: Mitogen-activated protein kinase 10 (Mus musculus) (UniProt Q61831); experiment: JNK3 AlphaScreen Assay (AID 530); conditions: JNK3 lysate, c-Jun phosphorylation; series mostly up to 57.1 µM;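 note: kinase came from lysate of stimulated human HepG2 cells; signal reports phosphorylation of biotinylated GST-cJun 1-79 at Ser73 with 10 µM ATP; % is set by controls: 0 for no effect and ±100 for the full control effect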
# Summary of the method: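 Phosphorylation of biotinylated GST-cJun(1-79) at Ser73 is measured by AlphaScreen proximity luminescence. Enzyme is JNK3 in HepG2 lysates activated with interleukin-1beta and tumor necrosis factor alpha; ATP is 10 uM final.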
# [8] = target: 3',5'-cyclic-AMP phosphodiesterase 4B (Homo sapiens) (UniProt Q07343); experiment: qHTS Assay for Inhibitors of PDE-IV (AID 607; active = well fitted activation curve with a large enough effect in the main read-out, with a control signal flat, not every such curve was filed as active; note: % of control where 0% means no effect); conditions: HEK293 ACTOne CNG channel cells, membrane potential fluorescence; series mostly up to 22.9 µM
# Chain of 3',5'-cyclic-AMP phosphodiesterase 4B (Homo sapiens) (Q07343 whole entry, looked up): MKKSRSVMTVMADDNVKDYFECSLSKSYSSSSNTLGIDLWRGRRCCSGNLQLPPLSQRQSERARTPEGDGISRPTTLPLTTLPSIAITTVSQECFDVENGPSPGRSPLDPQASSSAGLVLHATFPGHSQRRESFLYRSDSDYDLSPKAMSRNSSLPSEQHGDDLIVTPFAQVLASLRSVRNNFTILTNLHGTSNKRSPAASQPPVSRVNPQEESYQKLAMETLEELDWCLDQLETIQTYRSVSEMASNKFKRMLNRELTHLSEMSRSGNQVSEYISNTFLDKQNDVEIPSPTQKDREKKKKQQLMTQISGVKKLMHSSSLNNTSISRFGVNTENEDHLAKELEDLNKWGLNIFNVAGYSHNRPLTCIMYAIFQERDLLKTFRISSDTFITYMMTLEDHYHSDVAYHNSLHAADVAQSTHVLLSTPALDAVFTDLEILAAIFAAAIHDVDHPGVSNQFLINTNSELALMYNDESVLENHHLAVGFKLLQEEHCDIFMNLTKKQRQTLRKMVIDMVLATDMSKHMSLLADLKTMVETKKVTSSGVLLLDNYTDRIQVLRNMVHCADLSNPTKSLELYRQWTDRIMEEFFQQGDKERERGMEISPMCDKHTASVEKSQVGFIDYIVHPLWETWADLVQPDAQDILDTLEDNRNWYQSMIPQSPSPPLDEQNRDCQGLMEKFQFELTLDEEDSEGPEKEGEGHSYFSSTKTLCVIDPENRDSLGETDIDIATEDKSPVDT
# Summary of the method: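 HEK293 ACTOne cells with CNG channel (1000/well), endogenous PDE4; membrane potential dye, compounds up to 22.9 uM final. Fluorescence Ex 535/Em 590; RO 20-1724 (100 uM final) as reference.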
# [9] = target: Cytochrome P450 3A4 (Homo sapiens) (UniProt P08684); experiment: qHTS Assay for Activators of Cytochrome P450 3A4 (AID 885; active = well fitted curve in the direction sought with a large enough effect; an effect the other way counts as inactive or inconclusive; note: nearly all actives have a fitted effect of over 65% in size; note: potency is the fitted concentration of half-maximal effect); conditions: recombinant CYP3A4, Luciferin-PPXE luminescence, 60 min; series mostly up to 57.1 µM
# Chain of Cytochrome P450 3A4 (Homo sapiens) (P08684 whole entry, looked up): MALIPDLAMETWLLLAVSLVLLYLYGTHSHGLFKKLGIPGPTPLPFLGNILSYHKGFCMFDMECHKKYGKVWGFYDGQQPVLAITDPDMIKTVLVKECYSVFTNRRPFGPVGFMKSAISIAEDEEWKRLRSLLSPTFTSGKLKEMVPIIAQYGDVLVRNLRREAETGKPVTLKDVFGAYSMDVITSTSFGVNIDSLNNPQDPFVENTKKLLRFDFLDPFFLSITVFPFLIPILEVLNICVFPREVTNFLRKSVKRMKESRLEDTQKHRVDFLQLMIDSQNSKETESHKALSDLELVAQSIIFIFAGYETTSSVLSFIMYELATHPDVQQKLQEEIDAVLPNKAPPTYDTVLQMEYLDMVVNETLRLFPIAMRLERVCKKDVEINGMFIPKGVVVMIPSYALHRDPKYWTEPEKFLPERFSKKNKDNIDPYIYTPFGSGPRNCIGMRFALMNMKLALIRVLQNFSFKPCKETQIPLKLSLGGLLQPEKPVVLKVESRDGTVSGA
# Summary of the method: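 Human CYP3A4 dealkylates Luciferin-PPXE to luciferin, which luciferase detection converts to light. Substrate was at its KM (25uM), buffer 200mM KPO4, reaction 60 min at RT.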
# [10] = target: Ubiquitin carboxyl-terminal hydrolase 1 (Homo sapiens) (UniProt O94782); experiment: Inhibitors of USP1/UAF1: Pilot qHTS (AID 504865; active = well fitted curve in the direction sought with a large enough effect; an effect the other way counts as inactive or inconclusive;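 note: rhodamine fluorescence freed from ubiquitin-rhodamine substrate followed over time; top concentration of the series differs between compounds; % is set by controls: 0 for no effect and ±100 for the full control effect; nearly all actives have a fitted effect of over 35% in size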); conditions: purified USP1/UAF1, Ub-rhodamine cleavage fluorescence; series mostly up to 54.9 µM
# Chain of Ubiquitin carboxyl-terminal hydrolase 1 (Homo sapiens) (O94782 whole entry, looked up): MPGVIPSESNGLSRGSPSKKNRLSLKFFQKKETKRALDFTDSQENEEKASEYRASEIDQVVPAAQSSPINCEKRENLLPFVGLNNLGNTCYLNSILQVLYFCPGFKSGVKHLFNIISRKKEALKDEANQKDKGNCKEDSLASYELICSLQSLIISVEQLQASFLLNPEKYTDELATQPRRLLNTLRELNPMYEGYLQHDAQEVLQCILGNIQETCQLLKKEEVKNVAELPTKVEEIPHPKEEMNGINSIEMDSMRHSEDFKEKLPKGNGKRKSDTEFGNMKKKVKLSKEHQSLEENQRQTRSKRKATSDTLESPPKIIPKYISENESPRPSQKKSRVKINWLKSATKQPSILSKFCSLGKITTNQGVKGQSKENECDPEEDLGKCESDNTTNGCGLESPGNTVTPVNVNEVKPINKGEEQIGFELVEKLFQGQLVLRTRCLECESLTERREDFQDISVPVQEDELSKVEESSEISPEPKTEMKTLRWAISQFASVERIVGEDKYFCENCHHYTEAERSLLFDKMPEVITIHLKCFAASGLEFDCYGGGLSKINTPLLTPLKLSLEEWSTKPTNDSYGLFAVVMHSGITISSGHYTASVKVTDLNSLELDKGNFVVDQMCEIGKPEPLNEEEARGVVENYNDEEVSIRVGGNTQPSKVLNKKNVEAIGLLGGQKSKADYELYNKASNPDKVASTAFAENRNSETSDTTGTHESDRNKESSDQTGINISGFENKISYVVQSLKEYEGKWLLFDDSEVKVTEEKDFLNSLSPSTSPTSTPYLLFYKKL
# Summary of the method: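 Enzyme-free wells gave the negative control, while test wells held 1nM USP1/UAF1 preincubated with compound for 15 min at room temperature. Ub-Rho at 150nM final started the reaction, and fluorescence at 480/540 nm was recorded kinetically.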
# [11] = Primary qHTS for small molecule stabilizers of the endoplasmic reticulum resident proteome: Secreted ER Calcium Modulated Protein (SERCaMP) assay (AID 1508630; active = well fitted curve in the direction sought with a large enough effect; an effect the other way counts as inactive or inconclusive; note: % is set by controls: 0 for no effect and ±100 for the full control effect); conditions: SH-SY5Y GLuc-SERCaMP (Gaussia luciferase released on ER calcium loss) secretion, thapsigargin, luminescence; series mostly up to 38.4 µM
# Summary of the method: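 The SH-SY5Y reporter protocol was run at 3 concentrations up to 38.3 uM (primary) or 11 concentrations (follow-up): 16 h compound, 100 nM thapsigargin for 4 h, then extracellular luciferase luminescence.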
# [12] = target: Cytochrome P450 3A4 (Homo sapiens) (UniProt P08684); experiment: qHTS Assay for Inhibitors and Substrates of Cytochrome P450 3A4 (AID 884; active = well fitted curve in the direction sought with a large enough effect; an effect the other way counts as inactive or inconclusive; note: nearly all actives have a fitted effect of over 50% in size; note: potency is the fitted concentration of half-maximal effect); conditions: recombinant CYP3A4, Luciferin-PPXE luminescence; series mostly up to 57.1 µM
# Summary of the method: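 Luminescent readout of luciferin produced by CYP3A4 (20 nM) dealkylation of Luciferin-PPXE, 25 uM (its KM). NADPH-driven reaction ran 60 min at RT after 10 min compound preincubation; data scaled to 57 uM ketoconazole as 100% inhibition.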
# [13] = target: Cytochrome P450 2C9 (Homo sapiens) (UniProt P11712); experiment: qHTS Assay for Inhibitors and Substrates of Cytochrome P450 2C9 (AID 883; active = well fitted curve in the direction sought with a large enough effect; an effect the other way counts as inactive or inconclusive; note: % is set by controls: 0 for no effect and ±100 for the full control effect; nearly all actives have a fitted effect of over 60% in size); conditions: recombinant CYP2C9, luciferin-H luminescence, 60 min; series mostly up to 57.1 µM
# Chain of Cytochrome P450 2C9 (Homo sapiens) (P11712 whole entry, looked up): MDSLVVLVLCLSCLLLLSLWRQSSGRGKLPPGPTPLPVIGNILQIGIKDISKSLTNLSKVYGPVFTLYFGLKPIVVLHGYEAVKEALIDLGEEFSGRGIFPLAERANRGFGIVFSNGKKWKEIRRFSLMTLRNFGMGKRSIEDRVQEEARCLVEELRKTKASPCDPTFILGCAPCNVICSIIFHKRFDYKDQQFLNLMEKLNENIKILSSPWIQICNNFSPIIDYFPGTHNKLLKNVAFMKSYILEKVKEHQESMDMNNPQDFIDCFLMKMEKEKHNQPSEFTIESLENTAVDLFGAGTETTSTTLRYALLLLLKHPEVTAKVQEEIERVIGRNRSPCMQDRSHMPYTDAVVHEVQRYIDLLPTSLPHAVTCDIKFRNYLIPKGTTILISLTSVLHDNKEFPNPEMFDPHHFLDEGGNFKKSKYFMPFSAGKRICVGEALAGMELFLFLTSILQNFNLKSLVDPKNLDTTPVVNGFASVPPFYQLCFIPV
# Summary of the method: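 A luminogenic readout tracked human CYP2C9 (10nM) converting deoxyluciferin (100uM, at KM) in 25mM KPO4 during 60 min at 37C with regenerated NADPH. Values normalized to 57uM sulphaphenazole as complete inhibition.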
# [14] = qHTS Assay for Identification of Small Molecule Agonists for Hypoxia Response Element Signaling Pathway (AID 914; active = well fitted activation curve with a large enough effect in the signal ratio, with a control signal flat, not every such curve was filed as active; the % refers to the signal ratio; note: % of control where 0% means no effect); conditions: ME-180 (cervical carcinoma) HRE-bla reporter, beta-lactamase ratio, CoCl2, 17 h; activation: active compounds read high
# Summary of the method: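 Reporter activity (beta-lactamase, CCF4 460nm/530nm ratio) in HRE-bla ME-180 cells is recorded after 17 h compound exposure with EC50 CoCl2 at 37 degrees Celsius. AC50 values come from titration data.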
Compound,Potency [1] [µM],"activity change, negative = inhibition [2] [%]",Potency [3],"activity change, negative = inhibition [4] [%]","activity, negative = inhibition [5] [%]",Potency [6] [µM],Potency [7],Potency [8],Potency [9],Potency [10],outcome [11],Potency [12],Potency [13],activation [14] [%]
Cn1cc(-c2nc3cncnc3n(CCN)c2=O)c2ccccc21,> 11.4,0.818,6.31 µM (active),3.03,0.835,> 46,inactive,inactive,inactive,inactive,inactive,,,
O=C(c1cccc(F)c1)N1CCC[C@@]2(CCN(c3cccc(-c4ccccc4)c3)C2)C1,> 11.4,4.68,15.8 µM (active),-14.4,-5.9,> 46,inactive,inactive,inactive,,inactive,7.94 µM (active),,
COc1ccc(C(=O)N2CCC3(CC2)CCN(c2ncccn2)CC3)cc1,> 11.4,3.18,inactive,0.535,4.32,> 46,inactive,inactive,5.01 µM (active),,inactive,inactive,,
O=C(c1ccco1)N1CCC2(CC1)CCN(c1ccc(-c3ccccc3)cc1)CC2,> 11.4,-1.18,inactive,17.6,-2.58,> 46,inactive,inactive,,,inactive,inactive,,
COc1ccc(NC(=O)N2CC[C@@]3(CCCN(C(=O)c4c(C)noc4C)C3)C2)cc1,> 11.4,-9.74,inactive,-10.6,-10.2,> 46,inactive,inactive,inactive,,inactive,,inactive,-0.633
COc1ccc(NC(=O)N2CCC3(CC2)CCN(C(=O)c2ccco2)CC3)cc1,> 11.4,-4.61,20 µM (active),3.53,-1.71,> 46,inactive,inactive,,,inactive,,,
COCC(=O)N1CCC2(CCCN(Cc3nccs3)C2)CC1,> 11.4,-21.8,inactive,-25.4,-1.77,> 46,inactive,inactive,,,inactive,,,
COC(=O)N1CCC2(CCCN(C(=O)Nc3ccccc3)C2)CC1,> 11.4,-8.56,inactive,8.44,-0.296,> 46,inactive,inactive,,,inactive,,,
O=C(c1cccc(F)c1)N1CCC2(CC1)CCN(c1ncccn1)CC2,> 11.4,-6.18,10 µM (active),2.49,-11.5,> 46,inactive,inactive,7.94 µM (active),,inactive,inactive,,
CC(=O)N1CCC2(CCCN(c3ncccn3)C2)CC1,> 11.4,-18.1,inactive,4.89,-2.74,> 46,inactive,inactive,,,inactive,,,
CS(=O)(=O)N1CCC2(CCCN(c3ncccn3)C2)CC1,> 11.4,1.67,15.8 µM (active),2.98,-8.29,> 46,inactive,inactive,,,inactive,,,
COc1ccc(C(=O)N2CCC[C@@]3(CCN(C(=O)Nc4cccc(C#N)c4)C3)C2)cc1,> 11.4,-11.5,inactive,16.6,1.52,> 46,inactive,inactive,inactive,,inactive,7.94 µM (active),,
COCC(=O)N1CCC2(CCCN(C(=O)Nc3cccc(C#N)c3)C2)CC1,> 11.4,-3.42,inactive,-3.66,-1.02,> 46,inactive,inactive,,,inactive,,,
COC(=O)N1CCC2(CC1)CCN(c1ncccn1)CC2,> 11.4,3.11,inactive,-23.4,-4.92,> 46,inactive,inactive,15.8 µM (active),,inactive,inactive,,
COC(=O)N1CCC[C@@]2(CCN(c3ncccn3)C2)C1,> 11.4,2.3,inactive,11.8,8.51,> 46,inactive,inactive,,,inactive,,,23.3
